In the library only some 2.6% were active in any assay of this set; here they are far more common.
Mcl1 Noxa PPI: Mcl-1/Noxa interaction inhibition; Q07820; TR-FRET Mcl-1/Noxa peptide binding, 2 h; inhibition, % at 21.7 µM; 220,000 compounds, 1.5% hits;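 active means compounds that cut the protein-peptide binding signal by more than 50% relative to plate controls in a single-dose test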;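 further: His-tagged Mcl-1 with rhodamine Noxa BH3 peptide and terbium anti-His antibody; 0% = Mcl-1 plus Noxa peptide wells and 100% = peptide-only wells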
MCL1 BIM primary: inhibitors of human MCL1 binding to BIM-BH3 peptide; GST-MCL1 / FITC-Bim-BH3 fluorescence polarization; inhibition, % at 10.9 µM; 320,000 compounds, 0.68% hits; AID 2057;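 active means inhibition above the mean inhibition of all tested compounds plus 3 SD, set per campaign, cut at about 40% in these data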;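 further: 0% = DMSO wells and 100% = unlabeled Bim-BH3 peptide control; higher means more loss of mP so more displacement of Bim peptide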
Bim-Mcl-1: disrupts Bim peptide binding to human Mcl-1. Q07820. Bead-based flow cytometry, Bim peptide-Mcl-1 binding. inhibition, % at 10 µM. 190,000 compounds, 0.1% hits. AID 1009; in the data active means inhibition above about 40%;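 further: 0% = no compound tracer wells and 100% = peptide blocker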
Mcl1 Bid PPI: Mcl-1/Bid interaction inhibition; TR-FRET Mcl-1/Bid-Dy647 peptide binding, 1536-well; inhibition, % at 21.7 µM; 220,000 compounds, 0.97% hits; AID 1021;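 active means compounds that cut the binding signal by more than half at the single screening dose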;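 further: His-tagged Mcl-1 with europium anti-His antibody binding Bid BH3 peptide; 0% = Mcl-1 plus peptide wells and 100% = peptide-only wells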
eIF4E-4G inh: blocks eIF4E binding to eIF4G; 220,000 compounds, 0.37% hits; inhibition, % at 21.7 µM; P63073+Q04637; AID 782; TR-FRET eIF4E-eIF4GI(517-606) binding, 2 h;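 active means inhibition above about 30%, limit read from the data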;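 further: 0% = full FRET control wells and 100% = background wells lacking eIF4GI fragment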
14-3-3 Bad PPI: disrupts binding of bovine 14-3-3 zeta to phospho-Bad peptide | P63103 | AID 781 | 220,000 compounds, 0.71% hits | TR-FRET 14-3-3zeta/Dy647-pBad peptide displacement, 1 h | inhibition, % at 21.7 µM;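 active means inhibition above about 70%, limit read from the data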;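 further: 0% = full 14-3-3 plus peptide FRET controls and 100% = background without 14-3-3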
Active calls of the source: *; . = no result shown; [ ] = dose if it differs, or a comment.

SMILES	Mcl1 Noxa PPI	MCL1 BIM primary	Bim-Mcl-1	Mcl1 Bid PPI	eIF4E-4G inh	14-3-3 Bad PPI
Cn1nc(-c2ccc(N3CCN(CCO)CC3)c([N+](=O)[O-])c2)c2ccccc2c1=O	8	8	-3	-9	0	-9
CCOc1ccc2nc(C)cc(Nc3ccc(N4CCOCC4)cc3)c2c1	62*	-4	-2	-5	1	-8
COCc1n[nH]c(=S)n1-c1ccccc1	-2	-12	-3	-80	-11	-8
CCc1nnc(NC(=O)c2ccc(Cl)nc2)s1	20	9	-5	-14	1	-13
CCOc1ccc(NC(=O)Nc2cc(C(C)C)ccc2C)cc1	-10	.	.	-57	-7	-7
Nc1cc2nc[nH]c2cc1N	74*	.	8	-9	36*	92*
O=C(CCCCC(=O)NNC(=O)COc1ccccc1)NNC(=O)COc1ccccc1	.	11	.	.	.	.
Nc1ccc2nc(-c3ccc(Cl)cc3)[nH]c2c1	85*	0	0	-78	2	11
CCN(CC)c1ccc(/C=N/NC(=O)Cc2nnc(NC(=O)Nc3ccccc3)s2)cc1	73*	-7	-12	-67	-5	3
COc1cc(C(=O)OCn2nnc3ccccc3c2=O)cc(OC)c1OC	15	6	0	62*	1	-1
O=C(Nc1n[nH]c(C(F)(F)F)n1)C1CC1	4	5	43*	-4	-4	-7
Cc1ccccc1Nc1nnc(SCC(=O)NC(=O)NCc2ccco2)s1	56*	10	-3	-59	-4	6
O=C(Nc1ccc(F)cc1F)c1cc(Cl)sc1Cl	.	7	.	.	.	.
COc1ccc(-c2c(C)nn(Cc3ccccc3)c2N)cc1	16	6	0	-14	1	86*
COC(=O)c1sc(-c2ccc(C(C)(C)C)cc2)cc1NC(=O)c1ccccc1C(=O)O	51*	8	.	8	-7	12
CCCCNC(=O)CSc1ccc(S(=O)(=O)N2CCOCC2)cn1	.	-1	.	.	.	.
COc1ccc(OC)c(NS(=O)(=O)Cc2ccccc2)c1	44	13	10	7	14	87*[fluorescence artefact?]
COc1ccc2[nH]c(O)c(N=NC(=O)Cc3cccs3)c2c1	61*	32	.	-55	-2	19
CC1(C)CC(=O)c2c(O)cc(OCc3ccc(Br)cc3)cc2O1	-7	3	-3	-7	-11	1
O=c1[nH]c2ccccc2nc1C(F)(F)C(F)F	12	-7	0	63*	8	22
Cc1cccc(Nc2ncnc3ccccc23)c1	-19	-2	0	-30	8	73*
O=C(Nc1nc2n(n1)C(c1ccc(F)cc1)CC(c1ccccc1)N2)c1ccco1 (configuration not stated)	-3	-1	.	-9	3	3
CCN(CC)S(=O)(=O)c1ccc(C)c(NC(=O)CN2CCN(C)CC2)c1	33	-4	.	65*	-1	45
O=C(CSc1nc2scc(-c3ccco3)c2c(=O)n1-c1ccccc1)N1CCOCC1	30	-1	0	-5	-2	-12
Cn1c(-c2ccccc2)c(C(=O)CCl)c2ccccc21	70*	.	0	-23	2	-2
SMILES	Mcl1 Noxa PPI	MCL1 BIM primary	Bim-Mcl-1	Mcl1 Bid PPI	eIF4E-4G inh	14-3-3 Bad PPI
O=C(O)C[C@H]1c2ccccc2S(=O)(=O)N1C1CCCC1	.	8	.	.	.	.
O=C(NCc1ccc(F)cc1)C1CCCN1C(=O)NCc1ccccc1 (configuration not stated)	52*	0	1	2	5	4
Cc1cc(C)c2nc(NNC(=O)c3cc(=O)c4ccccc4o3)sc2c1	65*	-1	2	-44	-1	-19
O=S1(=O)NC(CC2=CCCCC2)C2CCCCC2O1 (configuration not stated)	.	10	.	.	.	.
O=C(O)C[C@H]1c2cc(C(F)(F)F)ccc2S(=O)(=O)N1C1CCCCC1	.	2	.	.	.	.
O=C(CN1CCN(c2ccc(O)cc2)CC1)Nc1cc(S(=O)(=O)N2CCCC2)ccc1Cl	57*	22	-1	-91	1	-7

Source: PubChem BioAssay
